Each structure is given as a SMILES string. Several values for one entry are separate records, joined by “and”; a condition that tells them apart may be missing. Equal entries are not always repeated. A number with no mark means an inactive call. Results filed as inconclusive are left out. Activity calls are given as the source filed them. Unless noted, calls come from the whole dose curve; as a rule, active = well fitted curve in the direction sought with a large enough effect in the repeat runs; inconclusive = weak or mixed curves; inactive = no such curve, though single readings can be large; an effect the other way counts as inactive or inconclusive.

In PubChem BioAssay (Tox21) one finds Potency and outcome data, which are given here for 7 molecules.

A short description of assay [1]: qHTS assay for small molecules that induce genotoxicity in human embryonic kidney cells expressing luciferase-tagged ATAD5 (AID 651632). Note: nearly all actives have a fitted effect of over 15% in size. In outline: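 HEK293T cells carrying luciferase-tagged ATAD5 were given compound or DMSO vehicle and incubated 16 hr at 37C, 5% CO2. Luciferase activity was read after 30 min at room temperature with Amplite; a rise signals genotoxic stress.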
A general note: qHTS replaces the single test concentration by a dilution series.

The nature of assay [2]: qHTS assay for small molecule agonists of the p53 signaling pathway - cell viability (AID 651633; calls by dose curve; note: nearly all actives have a fitted effect of over 30% in size; note: potency is the fitted concentration of half-maximal effect). The method in brief:
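Viability counter-read: CellTiter-Glo luminescence (30 min, room temperature) in the same p53RE-bla plates. These plates had been exposed to compounds for 16 h at 37 C.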

Assay [3] is described as follows: qHTS assay for small molecules that induce genotoxicity in human embryonic kidney cells expressing luciferase-tagged ATAD5 - cell viability (AID 651634; calls by dose curve; note: nearly all actives have a fitted effect of over 25% in size). In outline: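 HEK293T cells carrying luciferase-tagged ATAD5, 2,000 cells/well, exposed to compound for 15.5 hr at 37C. Viability read as live-cell protease activity by CellTiter-Fluor fluorescence after 30 min at 37C.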

Assay [4] can be described thus: qHTS assay for small molecule disruptors of the mitochondrial membrane potential - cell viability (AID 720634; calls by dose curve; note: nearly all actives have a fitted effect of over 20% in size; note: potency is the fitted concentration of half-maximal effect). The method in brief: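 HepG2 cells, 2,000 per well, attached overnight, then treated 1 hr at 37 C, 5% CO2. Viability read as ATP by CellTiter-Glo luminescence after 30 min at room temperature. Read in the same wells as the m-MPI membrane-potential dye assay.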

Assay [5] is described as follows: qHTS assay for small molecule disruptors of the mitochondrial membrane potential (AID 720635). Note: potency is the fitted concentration of half-maximal effect. The method in brief: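 Mitochondrial membrane potential tracked with Mito-MPS dye, red aggregates (ex 540/em 590 nm) against green monomers (ex 490/em 535 nm). Compound treatment 1 hr at 37C, dye 30 min in HepG2.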
Assay [6] is described as follows: qHTS assay to test for compound auto fluorescence at 590 nm (red) in HepG2 cells (AID 720674). The method in brief: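 1 hr compound incubation on HepG2 cells, 37 C, 5% CO2; plate read ex 540 nm / em 590 nm; intensities reported as Rose Bengal sodium equivalents.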
Assay [7] in a line: qHTS assay to test for compound auto fluorescence at 535 nm (green) in HepG2 cells (AID 720675).
A short description of assay [8]: qHTS assay to test for compound auto fluorescence at 460 nm (blue) in HEK293 cells (AID 720678). In outline:
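After cell attachment (4-5 hr, 37C), compounds were pinned onto HEK293 monolayers in 10% dialyzed FBS medium. The blue channel (405/460 nm) was read following overnight culture. Equivalency was calculated against triamterene.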

A short description of assay [9]: qHTS assay to test for compound auto fluorescence at 535 nm (green) in HEK293 cells (AID 720680).
The nature of assay [10]: qHTS assay to test for compound auto fluorescence at 460 nm (blue) in HEK293 cell free culture (AID 720681). The method in brief:
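Blue fluorescence (Ex 405/Em 460 nm, triamterene-equivalent) was read immediately after pin transfer of compound or DMSO into medium (DMEM, 10% FBS) without cells.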

Assay [11] can be described thus: qHTS assay to test for compound auto fluorescence at 535 nm (green) in HEK293 cell free culture (AID 720682). In outline:
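Fluorescein serves as the green reference fluorophore; each compound's intrinsic emission at 535 nm (excitation 485 nm) is reported as an equivalent amount of that dye, measured in serum-containing DMEM without cells.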

Assay [12] is described as follows: qHTS assay to test for compound auto fluorescence at 590 nm (red) in HEK293 cell free culture (AID 720683). The method in brief:
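Red-channel autofluorescence of compounds in culture medium (DMEM, 10% FBS), no cells, measured at 540/590 nm. Rose Bengal sodium is the reference fluorophore for equivalence.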

Assay [13] can be described thus: qHTS assay to test for compound auto fluorescence at 590 nm (red) in HepG2 cell free culture (AID 720684). The method in brief: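 Steps: dispense MEM/10% FBS medium, no cells; pin compound or DMSO vehicle; read red channel, Ex/Em 540/590 nm. Output given as Rose Bengal sodium equivalents.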
A short description of assay [14]: qHTS assay to test for compound auto fluorescence at 460 nm (blue) in HepG2 cell free culture (AID 720685). In outline:
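Compound (23 nL) or DMSO pinned into cell-free MEM with 10% FBS; blue fluorescence read at 405/460 nm excitation/emission, expressed as auto-fluorescence equivalency to triamterene.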

A short description of assay [15]: qHTS assay to test for compound auto fluorescence at 535 nm (green) in HepG2 cell free culture (AID 720686).
Assay [16] in a line: qHTS assay to test for compound auto fluorescence at 460 nm (blue) in HepG2 cells (AID 720687). The method in brief: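 Blue-channel autofluorescence (Ex/Em 405/460 nm, triamterene-equivalent) was measured after 1 hr compound exposure at 37 C, 5% CO2. Cells were HepG2, plated overnight at 37 C in MEM plus 10% FBS.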
The nature of assay [17]: qHTS assay to test for compound auto fluorescence at 590 nm (red) in HEK293 cells (AID 720679). The method in brief: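 Plates of HEK293 cells (10% dialyzed FBS) are treated with 23 nL compound or DMSO vehicle after a 4-5 hr attachment period, incubated overnight at 37C, and read for red fluorescence at 540/590nm.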
Assay [18] concerns the target Glucocorticoid receptor (Homo sapiens) (UniProt P04150). Briefly: qHTS assay to identify small molecule agonists of the glucocorticoid receptor (GR) signaling pathway (AID 720691; active = well fitted activation curve with a large enough effect in the signal ratio in the repeat runs, not every such curve was filed as active; the % refers to the signal ratio). In outline: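 GR-bla HeLa cells carrying a GRE-driven beta-lactamase reporter, exposed to compounds for 18 h at 37 C. Reporter activation read as fluorescence after 2 h with LiveBLAzer B/G FRET substrate at room temperature.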

Assay [19] has the same target. As to the kind of experiment: qHTS assay to identify small molecule antagonists of the glucocorticoid receptor (GR) signaling pathway (AID 720692; active = well fitted inhibition curve with a large enough effect in the signal ratio in the repeat runs, not every such curve was filed as active; the % refers to the signal ratio; note: potency is the fitted concentration of half-maximal effect). The method in brief:
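GR-bla HeLa cells carrying a GRE-driven beta-lactamase reporter received compound after 4 h plating, then dexamethasone (5 nM final). After 18 h at 37C, the FRET substrate was loaded for 2 h at room temperature and fluorescence read.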

Chain of Glucocorticoid receptor (Homo sapiens) (P04150 whole entry, looked up): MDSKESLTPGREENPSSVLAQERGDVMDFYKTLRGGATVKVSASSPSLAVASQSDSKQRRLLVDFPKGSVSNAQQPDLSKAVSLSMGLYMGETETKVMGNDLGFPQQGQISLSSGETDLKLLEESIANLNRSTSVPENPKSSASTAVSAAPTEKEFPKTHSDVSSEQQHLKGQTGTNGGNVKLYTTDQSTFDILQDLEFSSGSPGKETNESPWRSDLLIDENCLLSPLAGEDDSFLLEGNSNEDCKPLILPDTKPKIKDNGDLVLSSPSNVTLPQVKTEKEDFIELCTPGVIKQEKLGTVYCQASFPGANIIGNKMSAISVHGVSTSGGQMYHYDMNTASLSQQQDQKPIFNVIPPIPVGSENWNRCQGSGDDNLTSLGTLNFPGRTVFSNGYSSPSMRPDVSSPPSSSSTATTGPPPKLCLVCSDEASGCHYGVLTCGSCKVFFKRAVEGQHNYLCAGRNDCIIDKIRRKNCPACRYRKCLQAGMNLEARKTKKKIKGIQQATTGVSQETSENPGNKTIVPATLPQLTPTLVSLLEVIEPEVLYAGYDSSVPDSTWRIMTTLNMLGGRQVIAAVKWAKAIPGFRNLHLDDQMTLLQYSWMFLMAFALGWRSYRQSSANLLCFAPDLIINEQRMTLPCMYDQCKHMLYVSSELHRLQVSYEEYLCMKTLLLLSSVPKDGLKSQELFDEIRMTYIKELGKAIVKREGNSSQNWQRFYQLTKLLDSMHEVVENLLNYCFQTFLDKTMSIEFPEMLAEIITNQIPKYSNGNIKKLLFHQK

Consider `CCOc1cc(C(C)(C)C)ccc1C1COC(c2c(F)cccc2F)=N1` (stereo unspecified), for which the Potency entry in [1], in assay [3], in assay [8], in [10], in assay [14] and in assay [16] was “inactive” each time. The Potency was 41.6 µM (active) in assay [2], 29.5 µM (active) in [4] and 16.6 µM (active) in assay [5]. Moreover, the call in assay [6], in [7], in assay [9], in [11], in assay [12] and in [13] was inactive. Moreover, the molecule was classed as inactive in [15].
As to `O=C(CBr)c1ccc(O)cc1`, the Potency result in assay [1], in assay [2], in assay [3], in assay [4], in assay [8] and in assay [10] was “inactive” each time. For the same molecule, the Potency entry in [14], in assay [16], in assay [18] and in assay [19] was “inactive” throughout. Also, the call in assay [6], in [7], in assay [17], in [9], in assay [11] and in [12] was inactive. The outcome in [13] and in assay [15] was inactive.
With `COP(=S)(OC)Oc1cc(Cl)c(Br)cc1Cl`, the Potency entry in assay [1], in assay [2], in [3], in assay [8], in [10] and in [16] was “inactive” in each case. The Potency is 54.5 µM (active) in assay [4] and 6.86 µM (active) in assay [5]. For the same molecule, the molecule was classed as inactive in assay [6], in assay [7], in assay [17], in assay [9], in assay [11] and in assay [12]. Besides, the molecule was classed as inactive in assay [13] and in [15].
Regarding `O=C(O)COc1nc(Cl)c(Cl)cc1Cl`, the Potency entry in assay [1], in [2], in assay [3], in assay [4], in assay [8] and in assay [10] was “inactive” in each case. The Potency result in [14] and in assay [16] was “inactive” each time. In addition, the Potency in assay [5] was 19.8 µM (active). Moreover, the outcome in [6], in assay [7], in assay [17], in assay [9], in assay [11] and in assay [12] was inactive. The outcome in [15] was inactive.
As for `Nc1ccc(Sc2ccc(N)cc2)cc1`, the Potency entry in assay [1], in assay [2], in [3], in assay [4], in [8] and in [10] was “inactive” each time. For the same molecule, the Potency result in assay [14], in assay [16] and in assay [18] was “inactive” each time. Also, the outcome in [6], in assay [7], in [17], in assay [9], in assay [11] and in [12] was inactive. The outcome in assay [15] was inactive.
As to `CCOCCOC(C)=O`, the Potency result in assay [1], in assay [2], in assay [3], in assay [4], in assay [8] and in assay [10] was “inactive” in each case. Besides, the Potency entry in assay [14] and in assay [16] was “inactive” each time. Further, the result in [6], in assay [7], in assay [17], in [9], in assay [11] and in [12] was inactive. For the same molecule, the call in assay [13] and in assay [15] was inactive.
For the molecule `Clc1ccc(C(c2ccc(Cl)cc2)C(Cl)(Cl)Cl)cc1`, the Potency result in assay [1], in [3], in assay [4], in assay [8], in assay [10] and in assay [14] was “inactive” throughout. The Potency entry in assay [16] was “inactive”. In addition, the Potency in assay [2] was 26.6 µM (active) and 48.9 µM (active) and 27.3 µM (active); in assay [5], 21.1 µM (active) and 19.5 µM (active) and 15.4 µM (active); in [19], 43.6 µM (active). For the same molecule, the outcome in [6], in assay [7], in assay [17], in assay [9], in assay [11] and in [12] was inactive. Besides, the outcome in assay [13] and in assay [15] was inactive.
